This passage reports binding signal results from article PMC7862700, “An all-to-all approach to the identification of sequence-specific readers for epigenetic DNA modifications on cytosine”.

Experiment in all cases: DAPPL (digital affinity profiling via proximity ligation, sequencing); 10 mM Tris-HCl pH 7.5, 50 mM NaCl, 1 mM DTT, 4% glycerol, room temperature, 30 min; GST-TFs on glutathione beads, 16-mer random dsDNA library, 0.1% formaldehyde crosslink after washing; high values mean tight binding
Holding throughout (conditions): protein: recombinant; tags: N-terminal GST; dsDNA, one strand shown

One assay deals with T1, ELK1 (Homo sapiens, UniProt P19419 1-428).
T1 sequence: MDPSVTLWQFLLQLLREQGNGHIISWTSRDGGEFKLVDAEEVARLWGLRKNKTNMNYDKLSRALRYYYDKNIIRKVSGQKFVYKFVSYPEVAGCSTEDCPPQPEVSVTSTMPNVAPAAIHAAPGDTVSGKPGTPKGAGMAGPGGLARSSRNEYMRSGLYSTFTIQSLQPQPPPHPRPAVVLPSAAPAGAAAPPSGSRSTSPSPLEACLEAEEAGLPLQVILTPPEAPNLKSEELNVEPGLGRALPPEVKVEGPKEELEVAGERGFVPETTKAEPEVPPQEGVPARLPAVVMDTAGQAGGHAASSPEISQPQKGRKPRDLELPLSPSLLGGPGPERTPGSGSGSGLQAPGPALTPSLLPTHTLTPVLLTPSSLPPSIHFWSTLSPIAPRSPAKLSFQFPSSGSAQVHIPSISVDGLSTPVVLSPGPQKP
Summed up:
(§1)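 GST fusions of human transcription factors were expressed in yeast and captured with glutathione beads. Once given DNA barcodes and pooled alongside a tag-only sample, they were incubated for 30 min at room temperature with 200 nmole of a random double-stranded 16-mer DNA library in Tris/NaCl/DTT/glycerol buffer, then washed, crosslinked (0.1% formaldehyde), proximity-ligated, PCR-amplified and sequenced on an Illumina NextSeq500. The binding signal of each hexamer is its read frequency for a factor divided by its frequency for the tag-only sample.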

For the next assay, the target named is T2, GABPA (Homo sapiens, UniProt Q06546 1-454).
T2 sequence: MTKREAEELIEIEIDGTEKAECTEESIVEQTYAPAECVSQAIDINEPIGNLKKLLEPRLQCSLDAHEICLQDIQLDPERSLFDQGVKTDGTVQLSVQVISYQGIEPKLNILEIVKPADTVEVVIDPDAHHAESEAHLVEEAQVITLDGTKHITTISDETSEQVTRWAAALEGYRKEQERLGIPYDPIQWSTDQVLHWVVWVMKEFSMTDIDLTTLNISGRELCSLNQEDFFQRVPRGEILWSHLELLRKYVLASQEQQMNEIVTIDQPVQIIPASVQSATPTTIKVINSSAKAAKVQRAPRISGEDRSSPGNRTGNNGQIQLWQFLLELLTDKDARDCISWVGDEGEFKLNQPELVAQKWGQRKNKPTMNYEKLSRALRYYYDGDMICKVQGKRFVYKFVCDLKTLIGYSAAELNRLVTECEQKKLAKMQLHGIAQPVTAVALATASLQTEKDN
Summed up: as §1

A further assay deals with ELF1 (Homo sapiens, UniProt P32519 1-619). Summed up: as §1
The target in the next assay is T3, EHF (Homo sapiens, UniProt Q9NZC4 1-300).
T3 sequence: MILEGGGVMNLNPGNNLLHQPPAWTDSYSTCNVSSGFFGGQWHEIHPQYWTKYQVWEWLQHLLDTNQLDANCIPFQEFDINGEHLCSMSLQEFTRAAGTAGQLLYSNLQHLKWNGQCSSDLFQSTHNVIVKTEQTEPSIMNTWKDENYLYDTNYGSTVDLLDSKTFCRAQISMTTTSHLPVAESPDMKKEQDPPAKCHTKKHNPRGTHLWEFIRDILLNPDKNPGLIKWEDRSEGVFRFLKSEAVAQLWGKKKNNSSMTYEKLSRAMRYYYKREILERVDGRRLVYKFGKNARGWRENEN
Summed up:
as §1

The target of a further assay is SPI1 (Homo sapiens, UniProt P17947 1-270). The method, boiled down:
as §1

Another assay has as its target SPIB (Homo sapiens, UniProt Q01892 1-262). Summed up:
as §1

The target in a further assay is ETV5 (Homo sapiens, UniProt P41161 1-510). Summed up:
as §1

Another assay deals with ELF4 (Homo sapiens, UniProt Q99607 1-663). The method, boiled down:
as §1

For another assay, the target named is T4, ELK4 (Homo sapiens, UniProt P28324-2 1-405).
T4 sequence: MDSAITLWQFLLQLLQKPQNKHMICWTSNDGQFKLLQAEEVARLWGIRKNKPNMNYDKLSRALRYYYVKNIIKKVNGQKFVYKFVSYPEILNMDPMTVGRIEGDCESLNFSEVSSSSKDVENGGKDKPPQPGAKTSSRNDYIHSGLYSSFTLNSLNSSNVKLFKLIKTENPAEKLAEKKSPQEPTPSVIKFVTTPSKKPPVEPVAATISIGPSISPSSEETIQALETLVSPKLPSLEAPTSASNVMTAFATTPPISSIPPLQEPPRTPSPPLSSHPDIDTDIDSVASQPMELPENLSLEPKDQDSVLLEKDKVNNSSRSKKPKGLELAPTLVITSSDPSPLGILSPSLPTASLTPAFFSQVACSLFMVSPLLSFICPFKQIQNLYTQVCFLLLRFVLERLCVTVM
Summed up:
as §1

Another assay addresses T5, ELF3 (Homo sapiens, UniProt P78545 1-371).
T5 sequence: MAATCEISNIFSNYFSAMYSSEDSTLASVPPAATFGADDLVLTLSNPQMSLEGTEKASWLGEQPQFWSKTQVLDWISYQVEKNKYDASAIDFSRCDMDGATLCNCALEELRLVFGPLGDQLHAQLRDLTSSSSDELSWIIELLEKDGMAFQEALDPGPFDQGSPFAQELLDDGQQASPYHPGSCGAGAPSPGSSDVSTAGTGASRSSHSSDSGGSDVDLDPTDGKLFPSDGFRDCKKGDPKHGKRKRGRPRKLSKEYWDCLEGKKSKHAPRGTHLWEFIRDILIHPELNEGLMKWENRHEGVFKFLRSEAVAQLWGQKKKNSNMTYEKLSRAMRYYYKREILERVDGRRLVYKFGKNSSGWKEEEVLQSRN
Summed up:
as §1

In the next assay the target is ETV1 (Homo sapiens, UniProt P50549 1-477). Summed up:
as §1

The next assay deals with T6, ERF (Homo sapiens, UniProt P50548 1-548).
T6 sequence: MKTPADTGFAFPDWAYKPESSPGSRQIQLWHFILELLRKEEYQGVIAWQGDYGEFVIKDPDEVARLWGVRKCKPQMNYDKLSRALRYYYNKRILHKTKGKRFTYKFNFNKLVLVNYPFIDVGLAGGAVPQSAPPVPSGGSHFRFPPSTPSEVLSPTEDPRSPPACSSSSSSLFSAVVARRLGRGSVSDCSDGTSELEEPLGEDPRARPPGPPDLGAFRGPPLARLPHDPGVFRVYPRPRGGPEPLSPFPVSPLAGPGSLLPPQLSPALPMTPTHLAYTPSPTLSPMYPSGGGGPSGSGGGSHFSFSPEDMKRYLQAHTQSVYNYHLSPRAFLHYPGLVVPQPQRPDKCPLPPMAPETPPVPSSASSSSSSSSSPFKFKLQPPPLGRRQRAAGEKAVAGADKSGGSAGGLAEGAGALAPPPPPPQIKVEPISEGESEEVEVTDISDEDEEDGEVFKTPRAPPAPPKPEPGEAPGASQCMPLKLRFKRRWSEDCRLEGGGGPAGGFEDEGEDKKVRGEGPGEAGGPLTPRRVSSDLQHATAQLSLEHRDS
Summed up: as §1

For another assay, the target named is T7, ETV3L (Homo sapiens, UniProt Q6ZN32 1-361).
T7 sequence: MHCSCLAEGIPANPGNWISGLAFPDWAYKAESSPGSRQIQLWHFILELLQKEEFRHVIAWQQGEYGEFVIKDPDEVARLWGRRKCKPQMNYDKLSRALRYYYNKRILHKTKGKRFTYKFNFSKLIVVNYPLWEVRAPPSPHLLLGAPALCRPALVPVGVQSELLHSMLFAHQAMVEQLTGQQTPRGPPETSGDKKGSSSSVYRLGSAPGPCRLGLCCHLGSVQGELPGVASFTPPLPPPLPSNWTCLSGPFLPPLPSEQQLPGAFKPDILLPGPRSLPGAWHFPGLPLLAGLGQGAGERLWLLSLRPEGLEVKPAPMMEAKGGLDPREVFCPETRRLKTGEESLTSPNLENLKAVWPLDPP
Summed up:
as §1

For the next assay, the target named is T8, ETS2 (Homo sapiens, UniProt P15036 1-469).
T8 sequence: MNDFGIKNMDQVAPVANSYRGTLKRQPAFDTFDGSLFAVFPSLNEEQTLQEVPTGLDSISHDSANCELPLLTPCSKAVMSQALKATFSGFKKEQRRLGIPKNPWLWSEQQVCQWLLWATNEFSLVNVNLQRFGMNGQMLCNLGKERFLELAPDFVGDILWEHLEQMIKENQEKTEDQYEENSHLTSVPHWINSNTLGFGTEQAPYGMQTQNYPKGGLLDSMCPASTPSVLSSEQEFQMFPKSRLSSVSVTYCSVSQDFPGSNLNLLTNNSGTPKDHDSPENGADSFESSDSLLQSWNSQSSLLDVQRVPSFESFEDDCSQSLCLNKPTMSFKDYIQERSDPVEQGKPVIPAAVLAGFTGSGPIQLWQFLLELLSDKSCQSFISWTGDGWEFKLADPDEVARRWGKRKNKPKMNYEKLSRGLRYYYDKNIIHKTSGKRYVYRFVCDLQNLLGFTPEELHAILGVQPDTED
Summed up:
as §1

The target in another assay is T9, ETV3 (Homo sapiens, UniProt P41162-2 1-143).
T9 sequence: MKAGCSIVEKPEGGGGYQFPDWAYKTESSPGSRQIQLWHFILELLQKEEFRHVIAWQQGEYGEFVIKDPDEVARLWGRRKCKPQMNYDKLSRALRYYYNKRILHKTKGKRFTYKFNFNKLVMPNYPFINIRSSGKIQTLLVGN
The method, boiled down: as §1

The target of the next assay is T10, FEV (Homo sapiens, UniProt Q99581 1-238).
T10 sequence: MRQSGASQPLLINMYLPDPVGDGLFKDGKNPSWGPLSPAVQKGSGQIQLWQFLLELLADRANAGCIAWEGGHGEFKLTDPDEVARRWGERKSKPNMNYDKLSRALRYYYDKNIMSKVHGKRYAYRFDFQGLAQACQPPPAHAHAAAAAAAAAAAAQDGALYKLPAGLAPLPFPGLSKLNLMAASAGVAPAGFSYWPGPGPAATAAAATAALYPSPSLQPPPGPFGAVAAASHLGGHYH
The method, boiled down: as §1

For another assay, the target named is T11, ETV2 (Homo sapiens, UniProt O00321 1-342).
T11 sequence: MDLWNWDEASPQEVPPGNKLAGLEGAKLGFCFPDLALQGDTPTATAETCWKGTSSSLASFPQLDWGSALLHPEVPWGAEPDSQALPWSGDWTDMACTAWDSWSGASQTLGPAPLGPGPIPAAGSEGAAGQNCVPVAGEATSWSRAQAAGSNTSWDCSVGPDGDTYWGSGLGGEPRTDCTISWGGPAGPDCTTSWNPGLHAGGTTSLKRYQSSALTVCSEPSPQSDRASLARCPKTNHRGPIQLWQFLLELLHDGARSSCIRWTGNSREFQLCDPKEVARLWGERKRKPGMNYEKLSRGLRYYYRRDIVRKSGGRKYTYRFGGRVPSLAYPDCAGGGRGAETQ
Summed up:
as §1

Another assay addresses T12, ETV7 (Homo sapiens, UniProt Q9Y603 1-341).
T12 sequence: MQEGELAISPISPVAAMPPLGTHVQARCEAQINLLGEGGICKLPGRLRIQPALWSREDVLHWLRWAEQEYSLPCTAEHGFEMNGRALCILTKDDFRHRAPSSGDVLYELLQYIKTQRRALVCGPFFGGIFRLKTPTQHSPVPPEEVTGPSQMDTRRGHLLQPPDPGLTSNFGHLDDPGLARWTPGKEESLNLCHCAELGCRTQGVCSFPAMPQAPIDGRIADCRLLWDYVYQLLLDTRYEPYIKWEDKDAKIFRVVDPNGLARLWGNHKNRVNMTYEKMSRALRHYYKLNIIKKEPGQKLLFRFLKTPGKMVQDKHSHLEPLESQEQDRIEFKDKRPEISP
The method, boiled down: as §1

In another assay the target is ETV6 (Homo sapiens, UniProt P41212 1-452). Summed up: as §1
ETV6, sequence (P41212 whole entry): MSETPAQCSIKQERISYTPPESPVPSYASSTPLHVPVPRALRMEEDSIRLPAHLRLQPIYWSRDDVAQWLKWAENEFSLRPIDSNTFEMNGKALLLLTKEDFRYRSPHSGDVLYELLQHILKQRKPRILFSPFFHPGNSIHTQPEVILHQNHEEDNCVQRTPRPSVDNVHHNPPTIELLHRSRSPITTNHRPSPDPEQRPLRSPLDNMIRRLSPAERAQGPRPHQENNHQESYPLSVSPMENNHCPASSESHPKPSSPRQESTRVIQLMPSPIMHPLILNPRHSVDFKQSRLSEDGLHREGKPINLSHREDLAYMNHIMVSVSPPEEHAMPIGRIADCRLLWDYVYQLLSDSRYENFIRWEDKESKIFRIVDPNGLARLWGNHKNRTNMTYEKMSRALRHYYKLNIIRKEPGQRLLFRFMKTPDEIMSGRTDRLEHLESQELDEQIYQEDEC

ETV5, sequence (P41161 whole entry): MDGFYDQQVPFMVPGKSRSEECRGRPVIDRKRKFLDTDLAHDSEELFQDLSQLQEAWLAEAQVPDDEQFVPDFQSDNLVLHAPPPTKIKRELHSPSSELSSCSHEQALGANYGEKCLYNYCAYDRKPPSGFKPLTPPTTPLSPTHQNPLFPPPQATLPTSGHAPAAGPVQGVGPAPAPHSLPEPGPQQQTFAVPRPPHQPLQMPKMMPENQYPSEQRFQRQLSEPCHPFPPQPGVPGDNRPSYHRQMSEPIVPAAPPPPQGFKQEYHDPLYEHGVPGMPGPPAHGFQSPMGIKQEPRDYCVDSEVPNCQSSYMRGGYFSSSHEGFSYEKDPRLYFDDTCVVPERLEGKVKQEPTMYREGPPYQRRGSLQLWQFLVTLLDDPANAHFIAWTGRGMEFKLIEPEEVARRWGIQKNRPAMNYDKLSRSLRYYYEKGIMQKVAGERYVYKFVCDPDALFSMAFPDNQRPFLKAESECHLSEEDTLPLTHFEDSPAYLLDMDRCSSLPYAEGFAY
SPIB, sequence (Q01892 whole entry): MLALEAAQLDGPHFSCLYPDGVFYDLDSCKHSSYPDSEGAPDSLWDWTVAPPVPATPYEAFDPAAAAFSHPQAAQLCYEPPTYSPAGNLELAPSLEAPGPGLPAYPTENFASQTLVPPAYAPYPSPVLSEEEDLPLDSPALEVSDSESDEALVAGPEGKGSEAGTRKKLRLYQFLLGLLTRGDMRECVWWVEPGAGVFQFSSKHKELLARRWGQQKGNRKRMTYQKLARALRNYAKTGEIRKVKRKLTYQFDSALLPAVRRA
ELF1, sequence (P32519 whole entry): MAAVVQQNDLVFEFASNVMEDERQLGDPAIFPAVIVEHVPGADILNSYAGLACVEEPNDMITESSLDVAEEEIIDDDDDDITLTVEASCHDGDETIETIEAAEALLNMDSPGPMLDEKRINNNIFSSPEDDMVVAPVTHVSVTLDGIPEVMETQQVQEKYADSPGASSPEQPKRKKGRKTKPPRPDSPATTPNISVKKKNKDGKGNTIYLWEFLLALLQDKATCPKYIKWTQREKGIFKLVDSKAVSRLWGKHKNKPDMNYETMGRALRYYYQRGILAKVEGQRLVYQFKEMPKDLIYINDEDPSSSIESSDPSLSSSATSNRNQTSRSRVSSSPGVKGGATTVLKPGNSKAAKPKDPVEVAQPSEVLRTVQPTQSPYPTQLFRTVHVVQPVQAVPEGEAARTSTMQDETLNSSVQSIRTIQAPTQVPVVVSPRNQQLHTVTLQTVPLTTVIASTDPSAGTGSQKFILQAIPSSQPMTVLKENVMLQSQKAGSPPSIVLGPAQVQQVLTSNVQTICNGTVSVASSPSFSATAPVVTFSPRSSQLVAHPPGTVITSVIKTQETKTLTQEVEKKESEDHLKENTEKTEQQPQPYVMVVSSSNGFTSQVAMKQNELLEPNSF
ELF4, sequence (Q99607 whole entry): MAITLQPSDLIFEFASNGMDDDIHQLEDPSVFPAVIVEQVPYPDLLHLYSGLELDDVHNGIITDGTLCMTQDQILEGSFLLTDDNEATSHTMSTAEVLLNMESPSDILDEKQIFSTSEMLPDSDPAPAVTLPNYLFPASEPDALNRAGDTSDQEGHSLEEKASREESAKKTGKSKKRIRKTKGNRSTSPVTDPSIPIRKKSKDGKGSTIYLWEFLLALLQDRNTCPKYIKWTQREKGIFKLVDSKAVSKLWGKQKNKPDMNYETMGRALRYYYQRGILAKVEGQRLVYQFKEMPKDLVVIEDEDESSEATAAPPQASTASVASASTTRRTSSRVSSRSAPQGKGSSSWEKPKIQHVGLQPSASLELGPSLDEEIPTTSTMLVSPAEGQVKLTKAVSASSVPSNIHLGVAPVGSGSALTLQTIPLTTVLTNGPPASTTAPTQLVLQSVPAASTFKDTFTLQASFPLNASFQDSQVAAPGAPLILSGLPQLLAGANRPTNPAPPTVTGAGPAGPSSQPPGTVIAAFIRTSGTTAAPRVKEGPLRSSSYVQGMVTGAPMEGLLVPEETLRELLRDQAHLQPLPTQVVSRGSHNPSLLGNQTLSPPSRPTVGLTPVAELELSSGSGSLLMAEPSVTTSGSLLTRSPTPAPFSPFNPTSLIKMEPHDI
ETV1, sequence (P50549 whole entry): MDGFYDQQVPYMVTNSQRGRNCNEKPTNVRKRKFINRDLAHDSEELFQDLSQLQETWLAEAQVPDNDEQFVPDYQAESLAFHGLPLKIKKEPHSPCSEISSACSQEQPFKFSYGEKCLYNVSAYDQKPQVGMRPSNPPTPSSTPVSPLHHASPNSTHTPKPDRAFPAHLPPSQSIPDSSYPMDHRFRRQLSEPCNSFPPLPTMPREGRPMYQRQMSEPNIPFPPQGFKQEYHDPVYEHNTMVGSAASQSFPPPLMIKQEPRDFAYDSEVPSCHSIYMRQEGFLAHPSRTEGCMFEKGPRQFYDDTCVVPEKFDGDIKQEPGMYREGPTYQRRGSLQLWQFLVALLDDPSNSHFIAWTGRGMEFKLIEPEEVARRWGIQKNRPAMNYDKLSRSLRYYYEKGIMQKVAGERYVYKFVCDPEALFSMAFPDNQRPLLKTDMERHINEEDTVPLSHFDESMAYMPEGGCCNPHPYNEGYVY

On to TGCAAG, for which the binding signal is 1.11 fold enrichment (6-mer frequency, TF over GST control) with ELK1; 1.07 fold enrichment (6-mer frequency, TF over GST control) with GABPA; 1.01 fold enrichment (6-mer frequency, TF over GST control) in the assay with ELF1; 1.02 fold enrichment (6-mer frequency, TF over GST control) with EHF; 1 fold enrichment (6-mer frequency, TF over GST control) in the assay with SPI1; 1.04 fold enrichment (6-mer frequency, TF over GST control) with SPIB. The binding signal with ETV5 was 1.07 fold enrichment (6-mer frequency, TF over GST control); with ELF4 it was 1.05 fold enrichment (6-mer frequency, TF over GST control); with ELK4 it was 1.07 fold enrichment (6-mer frequency, TF over GST control); with ELF3, 1.15 fold enrichment (6-mer frequency, TF over GST control); with ETV1 it was 1.03 fold enrichment (6-mer frequency, TF over GST control); with ERF it was 1.01 fold enrichment (6-mer frequency, TF over GST control). For the same sequence, the binding signal in the assay with ETV3L was 1.11 fold enrichment (6-mer frequency, TF over GST control); with ETS2, 1.12 fold enrichment (6-mer frequency, TF over GST control); in the assay with ETV3, 1.07 fold enrichment (6-mer frequency, TF over GST control).

As for CGCACG, the binding signal with GABPA is 1.02 fold enrichment (6-mer frequency, TF over GST control); with ELF1 it was 1.01 fold enrichment (6-mer frequency, TF over GST control); with SPIB, 1.06 fold enrichment (6-mer frequency, TF over GST control); with FEV, 1.02 fold enrichment (6-mer frequency, TF over GST control); with ETV5 it was 1.06 fold enrichment (6-mer frequency, TF over GST control); with ELF4, 1.04 fold enrichment (6-mer frequency, TF over GST control). Also, the binding signal with ELK4 was 1.1 fold enrichment (6-mer frequency, TF over GST control); with ETV2 it was 1.09 fold enrichment (6-mer frequency, TF over GST control); with ETV1, 1.04 fold enrichment (6-mer frequency, TF over GST control); in the assay with ERF, 1.06 fold enrichment (6-mer frequency, TF over GST control); with ETV3L, 1.01 fold enrichment (6-mer frequency, TF over GST control); with ETS2, 1.02 fold enrichment (6-mer frequency, TF over GST control). For the same sequence, the binding signal with ETV7 was 1.06 fold enrichment (6-mer frequency, TF over GST control); in the assay with ETV6, 1.08 fold enrichment (6-mer frequency, TF over GST control).
